The results in this text go back to PubChem BioAssay (NCATS).

Each structure is given as a SMILES string. Inconclusive results are not listed. Entries that show only a call come without a potency. Activity calls are given as the source filed them. The call rests on the fitted dose curve; in most records, active means well fitted inhibition curve with a large enough effect; inconclusive means small, poorly fitted or top-dose-only effect; inactive means flat fitted curve, though single readings scatter.

Ubiquitin carboxyl-terminal hydrolase 1 (Homo sapiens), sequence (O94782 whole entry, looked up): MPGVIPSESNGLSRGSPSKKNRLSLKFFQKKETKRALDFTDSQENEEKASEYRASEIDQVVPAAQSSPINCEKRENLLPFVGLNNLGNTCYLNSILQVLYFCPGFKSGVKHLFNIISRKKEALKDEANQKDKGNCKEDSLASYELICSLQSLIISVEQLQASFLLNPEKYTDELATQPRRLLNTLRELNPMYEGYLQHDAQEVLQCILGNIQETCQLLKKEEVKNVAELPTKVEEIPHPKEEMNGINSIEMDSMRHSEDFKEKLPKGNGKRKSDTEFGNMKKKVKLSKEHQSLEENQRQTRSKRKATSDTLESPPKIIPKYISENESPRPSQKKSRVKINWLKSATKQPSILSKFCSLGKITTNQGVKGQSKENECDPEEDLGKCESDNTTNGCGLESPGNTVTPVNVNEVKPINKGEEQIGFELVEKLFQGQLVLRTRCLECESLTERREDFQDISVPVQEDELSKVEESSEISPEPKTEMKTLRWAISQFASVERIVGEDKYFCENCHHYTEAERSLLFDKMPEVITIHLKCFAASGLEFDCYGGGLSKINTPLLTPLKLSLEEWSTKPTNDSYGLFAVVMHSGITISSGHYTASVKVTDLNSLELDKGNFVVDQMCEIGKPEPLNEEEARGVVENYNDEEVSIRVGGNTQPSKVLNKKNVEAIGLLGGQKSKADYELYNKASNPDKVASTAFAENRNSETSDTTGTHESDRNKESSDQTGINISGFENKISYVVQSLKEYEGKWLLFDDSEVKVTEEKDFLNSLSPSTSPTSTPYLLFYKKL

The test addresses Ubiquitin carboxyl-terminal hydrolase 1 (Homo sapiens) (UniProt O94782). Description: Inhibitors of USP1/UAF1: Pilot qHTS (AID 504865).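 Further: rhodamine fluorescence freed from ubiquitin-rhodamine substrate followed over time; top concentration of the series differs between compounds; nearly all actives have a fitted effect of over 35% in size.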 Particulars: purified USP1/UAF1, Ub-rhodamine cleavage fluorescence; series mostly up to 114 µM. The source says: Deubiquitinating enzymes (DUBs) are a class of enzymes that can cleave isopeptide bond formed between the C-terminal carboxylate of ubiquitin and a lysine side-chain amino group on the target protein. Among them, ubiquitin specific proteases (USPs) constitute the largest DUB family. Human USPs are emerging as promising targets for pharmacological intervention because of their connection to a number of human diseases, including prostate, colon and breast cancer (1, 2), pediatric acute lymphoblastic leukemia (3), and familial cylindromatosis (4). The advantage of inhibiting USPs lies in the potential specificity of therapeutic intervention that can lead to better efficacy and reduce nonspecific side effects.
In a collaboration between the University of Delaware and the NIH Chemical Genomics Center, a high-throughput screen assay was developed to screen for USP1/UAF1 inhibitors. This miniaturized assay has a fluorescent read-out and is used to screen the NIH Molecular Libraries Small Molecule Repository (MLSMR) in order to identify a small molecule that inhibits USP1.
NIH Chemical Genomics Center [NCGC]
NIH Molecular Libraries Probe Centers Network [MLPCN]
Assay Submitter (PI): Zhihao Zhuang, University of Delaware
1. Priolo, C., et al. (2006) The isopeptidase USP2a protects human prostate cancer from apoptosis. Cancer Res 66, 8625-8632
2. Popov, N., et al. (2007) The ubiquitin-specific protease USP28 is required for MYC stability. Nat Cell Biol 9, 765-774
3. De Pitta, C., et al. (2005) A leukemia-enriched cDNA microarray platform identifies new transcripts with relevance to the biology of pediatric acute lymphoblastic leukemia. Haematologica 90, 890-898
4. Kovalenko, A., et al. (2003) The tumour suppressor CYLD negatively regulates NF-kappaB signalling by deubiquitination. Nature 424, 801-805
3 microliters of reagents (buffer in columns 3 and 4 as negative control and 1nM USP1/UAF1 complex in columns 1, 2, and 5-48) are dispensed into Greiner black solid bottom 1536-well assay plates. Compounds are then transferred via Kalypsys pin tool equipped with 1536-pin array (10nl slotted pins, V&P Scientific, San Diego, CA). Following an incubation step of 15 min at room temperature, 1ul of Ub-Rho substrate (150nM final concentration) is added to initiate the reaction. The plates are immediately centrifuged at 1000 rpm for 15 seconds, and subsequently transferred to a ViewLux high-throughput CCD imager (PerkinElmer) wherein kinetic measurements of fluorescence are acquired using 480 nm excitation/540 nm emission filter set (6 reads every 60 seconds, see Table 1). All reagents are diluted in an assay buffer consisting of 50mM HEPES (pH 7.8), 0.5mM EDTA, 0.1 mg/ml BSA, 1mM TCEP, and 0.01% Tween-20.
A general note: Quantitative high-throughput screening tests each substance at several concentrations.
Consider `CC(=O)OCC(=O)NCCCOc1cccc(CN2CCCCC2)c1`, for which the Potency entry was “inactive”.
As for `NCCC(O)(P(=O)(O)O)P(=O)(O)O`, the entry is “inactive”.
Take `CCCN1CCCC[C@H]1C(=O)Nc1c(C)cccc1C`: the Potency entry is “inactive”.
As for `CC(C)(C(=O)c1cccnc1)c1cccnc1`, the entry is “inactive”.
For `Nc1ccc(C(=O)O)cc1` the value was “inactive”; for `Cc1c(C)n(CCN(C)C)c2ccc(C(=O)OCCN(C)C)cc12`, “inactive”; for `CCCCCC=CCC=CCCCCCCCC(=O)OCC`, “inactive”.
As for `O=C1CCC(c2ccc(-n3ccnc3)cc2)=NN1`, the entry is “inactive”; as for `Cc1ccc(C(=O)C(C)CN2CCCCC2)cc1` (stereo not given), “inactive”.
On to `COc1cc(OC)cc(OC)c1`, for which the Potency result is “inactive”.
As for `Oc1ccc(O)cc1`, the entry is “inactive”; as for `CCOC(=O)COc1ccc2c(C)c(CCN(CC)CC)c(=O)oc2c1Cl`, “inactive”.
For `CN1CCN(CCCN2c3ccccc3Sc3ccc(S(=O)(=O)N(C)C)cc32)CC1` the value was “inactive”.
Turning to `CCCCCCCCCCCCCCCCOP(=O)([O-])OCC[N+](C)(C)C`, the Potency result was “inactive”.
With `O=C(N/N=C/c1ccccc1O)c1ccncc1`, the Potency entry was “inactive”.
For `CC(O)C(=O)O` (stereo not given), the Potency entry is “inactive”.
For `COc1ccc(CN2CCN(C(c3ccc(F)cc3)c3ccc(F)cc3)CC2)c(OC)c1OC` the value was “inactive”; for `COc1ccc(C2C(=O)c3ccccc3C2=O)cc1`, “inactive”; for `CC1(C)CCC(NC(=O)[C@@H](N)CCC(=O)O)CC1`, “inactive”.
For `CC(C)(Oc1ccc(Cl)cc1)C(=O)O` the value was “inactive”; for `O=C(COc1ccc(Cl)cc1)N1CCN(Cc2ccc3c(c2)OCO3)CC1`, “inactive”; for `O=c1ccc2ccccc2o1`, “inactive”.
With `Nc1ccc(C(=O)Nc2ccccc2N)cc1`, the Potency result is “inactive”.
In the case of `CCCCN1CCCC1C(=O)Nc1c(C)cc(C)cc1C` (stereo not given), the Potency entry was “inactive”.
Regarding `N[C@H](Cc1c[nH]c2ccccc12)C(=O)O`, the Potency entry is “inactive”.
Turning to `Cc1ncc(CSSCc2cnc(C)c(O)c2CO)c(CO)c1O`, the Potency entry is “inactive”.
As for `C[C@@H]1C[C@H]2[C@@H]3CCC4=CC(=O)C=C[C@]4(C)[C@@]3(F)[C@@H](O)C[C@]2(C)[C@H]1C(=O)CO`, the Potency entry is “inactive”.
As for `NC(CS)C(=O)O` (stereo not given), the entry is “inactive”; as for `CC(=O)c1ccc2c(c1)N(CCCN1CCC(CCO)CC1)c1ccccc1S2`, “inactive”.
In the case of `C/C=C/c1ccc(OC)cc1`, the Potency entry is “inactive”.
As for `CCCOC(C(=O)OC1CCN(C)CC1)(c1ccccc1)c1ccccc1`, the entry is “inactive”; as for `COc1cccc(CCc2ccccc2OCC(CN(C)C)OC(=O)CCC(=O)O)c1` (stereo not given), “inactive”; as for `CCCCCCCCCCOCC(O)CN` (stereo not given), “inactive”.
Consider `CC[C@H](C)C(=O)O[C@H]1CCC=C2C=C[C@H](C)[C@H](CC[C@@H]3C[C@@H](O)CC(=O)O3)[C@H]21`, for which the Potency entry was “inactive”.
In the case of `Oc1ccc(Cl)c2cccnc12`, the Potency entry is “inactive”.
Consider `COc1ccc(OC)c(C(O)CNC(=O)CN)c1` (stereo not given), for which the Potency result was “inactive”.
Consider `CN(C)C(=S)SC(=S)N(C)C`, for which the Potency result is “inactive”.
Take `O=C(O)CNC(=O)c1ccccc1`: the Potency entry is “inactive”.
With `c1ccc(OCc2ccc(CCCN3CCOCC3)cc2)cc1`, the Potency entry was “inactive”.
Consider `C[C@@H](CN(C)C)CN1c2ccccc2Sc2ccccc21`, for which the Potency result is “inactive”.
